PubChem BioAssay AID602440 (Sanford-Burnham Center for Chemical Genomics, 2012)
Out of some 360,000 compounds screened, about 2,300 (0.64%) were called active. What follows is part of a selection rich in actives, with near analogues and random picks from the rest. Unmarked numbers belong to inactive results. Rule as the data show it: active = inhibition mostly above about 40% (no sharp cut-off); inactive = mostly below about 27%.

What follows are compounds tested against Sentrin-specific protease 8 (Homo sapiens) (UniProt Q96LD8) (assay: blockers of SENP8 deneddylase activity – biochemical, fluorescence, Nedd8 protein substrate, uHTS, primary screen (AID 602440)). Conditions: recombinant SENP8, Nedd8 substrate fluorescence; at 20 µM; hits give high values.
Sequence of Sentrin-specific protease 8 (Homo sapiens) (Q96LD8 whole entry, looked up): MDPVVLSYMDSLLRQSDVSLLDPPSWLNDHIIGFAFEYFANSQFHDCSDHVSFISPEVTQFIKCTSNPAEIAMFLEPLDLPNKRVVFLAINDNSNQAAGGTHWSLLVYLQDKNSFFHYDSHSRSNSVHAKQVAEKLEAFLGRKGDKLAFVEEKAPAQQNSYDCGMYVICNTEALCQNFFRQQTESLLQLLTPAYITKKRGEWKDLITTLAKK

Structure (SMILES)	inhibition
O=[N+]([O-])c1ccc(N2CCN(S(=O)(=O)c3ccc4ccccc4c3)CC2)cc1NCc1ccco1	28.5%
CN1CCn2cnc(C(=O)NCC(=O)OC(C)(C)C)c2C1=O	14.9%
Cc1ccc(S(=O)(=O)N(CC(=O)NN=C2CCN(C)CC2)c2ccc(F)cc2)cc1	10.4%
CC(=O)N1CCN(S(=O)(=O)c2cccc(C(=O)NC3CCC(C)CC3)c2)CC1 (stereo not drawn)	43.9% (active)
CN(C)C(=O)c1ccc(NC(=O)c2ccccc2-c2ccccc2)cc1	4.2%
CCCN1C(=O)C(Cc2nc3ccccc3c(=O)n2-c2ccccc2)c2cc(C)ccc21 (stereo not drawn)	12.4%
O=C1c2ccccc2C(=O)C1c1ccccc1	4.5%
O=C(N/N=C/c1ccc(Br)o1)c1cncc(Br)c1	-18.2%
CCn1c(CNC(=O)c2cc(OC)c(OC)c(OC)c2)cc2cc(C)ccc21	-19.2%
CCN(CC)C(=O)CC1(c2ccccc2OC)CCOC(C(C)C)C1 (stereo not drawn)	4%
COC(=O)[C@]12CCCCC=C1N(CCC1=CCCCC1)C(=O)[C@H](CC(=O)NCC1CCCCC1)C2	10.5%
CN1C(=O)/C(=C/C=C2\SCCN2C)OC1=S	43.8% (active)
Nc1ccc2[nH]c(=S)sc2c1	-81.4%
O=C(Cn1ccc(=O)[nH]c1=O)Nc1ccc(C(=O)O)c(O)c1	7.9%
CCc1ccccc1NC(=S)Nc1cc(OC)c(NC(=O)C(C)C)cc1OC	22.3%
CCCNC(=O)CCn1cc(-c2ccc(OC)cc2)nc1CCN	-0.4%
COc1ccc(C(=O)OCC(=O)Nc2cc(C)on2)cc1F	10.9%
COC(=O)c1ccc(S(=O)(=O)N(CCO)Cc2ccccc2)n1C	21.1%
Cc1c(C(=O)N(Cc2ccccc2)Cc2cccnc2)cnn1-c1ccc(F)cc1	7.4%
Cc1ccc(-c2nn(-c3cccc(F)c3)cc2CNCCc2ccncc2)o1	-178%
CC(=O)NS(=O)(=O)c1ccccc1	0.5%
Cc1[nH]n(-c2ccccc2)c(=O)c1CCOC(=O)c1ccc(C(F)(F)F)cc1	15.4%
O=C(CSc1nnc2ccccn12)c1ccccc1	-1.2%
C/C=C/C=C/C(=O)O	11.5%

Structure (SMILES)	inhibition
Cc1ccc(N=Nc2c(C)[nH]n(-c3ccccc3)c2=O)cc1	35.1% (active)
O=C(CN(C(=O)c1nsc(Cl)c1Cl)c1cccc(F)c1)NC1CCCC1	4.4%
Cc1cc(-c2ccccc2)nc(N2CCC(C(=O)NC34CC5CC(CC(C5)C3)C4)CC2)n1	-325%
CC(CCn1cccn1)NC(=O)CCc1nnc(CCc2ccccc2)o1 (stereo not drawn)	7.6%
CC(C)[C@H](NC(=O)N1CC(=O)Nc2ccccc21)C(=O)N[C@@H](Cc1c[nH]c2ccccc12)C(=O)O	57.9% (active)
CC(C)(C)n1c(=O)[nH]c2c(c1=O)CCC2	16.6%
CC(C)(C)NC(=O)NC(=O)COC(=O)C1(C)CC1(Cl)Cl (stereo not drawn)	12.9%
CC(=O)c1cnc(SCCN2C(=O)c3ccccc3C2=O)nc1C	9.5%
COc1ccc(C(C(=O)NC2CCCCC2)N(C(=O)Cc2c[nH]c3ccccc23)c2ccccc2)cc1OC (stereo not drawn)	-12.6%
O=C1CCCC(O)=C1N=Nc1ccc(S(=O)(=O)N2CCOCC2)cc1	43.2% (active)
c1coc(-c2nc3nc4ccccc4n3nc2-c2ccco2)c1	106% (active)
Cc1[nH][nH]c(=O)c1C(c1ccc(-c2ccc(Cl)cc2)o1)c1c(C)[nH][nH]c1=O	63.5% (active)
O=C(OCC(=O)N1CCN(c2ccccc2)CC1)c1ccc([N+](=O)[O-])s1	42.9% (active)
O=S(=O)(O)CCN1CCOCC1	24.3%
Cn1c(C(=O)O)ccc1S(=O)(=O)N(Cc1ccccc1)Cc1ccccc1	-7%
CCC(C)[C@H](NC(=O)N1c2ccccc2NC(=O)[C@@H]1C(C)C)C(=O)N[C@@H](Cc1ccccc1)C(=O)O (stereo partly drawn)	53.4% (active)
C=C(C)Cn1c(C)cc(C)c(S(=O)(=O)c2ccccc2C)c1=O	20.8%
CCS(=O)(=O)Nc1ccc(C(=O)NCCSc2ccccc2)cc1	23.1%
CN(c1ccc(C(=O)N2CCc3ccccc3C2)cc1)S(C)(=O)=O	43.9% (active)
Cc1ccc2c(Cl)c(C(=O)Nc3nn[nH]n3)sc2c1	-0.2%
CN(C)S(=O)(=O)c1cc(C(=O)Nc2ccn(C)n2)c(Cl)cc1Cl	19.3%
CCOC(=O)c1ccc2c(c1)nc(C)n2CC	17.4%
CCCCNC(=S)N/N=C1\CCCCc2ccccc21	21.8%
Cc1ccc(C(=O)OC2CCCN(C)C2)cc1 (stereo not drawn)	8.1%

Structure (SMILES)	inhibition
CC1(C)CC(=O)C(N=Nc2ccc(S(=O)(=O)N3CCCCCC3)cc2)=C(O)C1	41% (active)
CC(C)Cc1nnc(NC(=O)CCNC(=O)c2ccccc2Cl)s1	8.4%
CN(C(=O)c1cccc(NC(=O)Cc2ccc([N+](=O)[O-])cc2)c1)C1CCC1	19.5%
C/C(=N\Nc1ccccc1)c1cccs1	-20.5%
COc1ccc(CCNC(=O)COC(=O)C2CC2C)cc1 (stereo not drawn)	9.7%
CSCC[C@H](NC(=O)CCCn1nnc2ccccc2c1=O)C(=O)O	38.5%
CN(C)c1nc(N)nc(Cn2nnc(-c3ccc(C(F)(F)F)cc3)n2)n1	17.2%
CC1CCCC(NC(=O)c2cccc(N3CCCC3=O)c2)C1C (stereo not drawn)	-12.1%
NC(=O)C1CC(=O)N(c2ccc(OCC(=O)NCc3ccccc3)cc2)C1 (stereo not drawn)	5.3%
O=c1ccn([C@@H]2O[C@H](CNS(=O)(=O)c3cc4ccccc4s3)[C@@H](O)[C@H]2O)c(=O)[nH]1	7.7%
O=C1c2ccccc2-c2ccccc2NC1O (stereo not drawn)	14.1%
O=C(COC(=O)c1ccc2ncsc2c1)Nc1ccc(Cl)cc1	-18.6%
O=C(Cc1ccccc1)NC(=S)Nc1ccc(N2CCCCC2)cc1	42.1% (active)
O=[N+]([O-])c1ccc(N2CCN(S(=O)(=O)c3ccccc3)CC2)cc1N1CCc2ccccc2C1	-132%
CCCCN(CC(=O)NC(C)(C)C)C(=O)C(=O)Nc1ccc2c(c1)OCCO2	17%
CN(C)c1ccc(/C=C/C(=O)c2ccc(O)cc2)cc1[N+](=O)[O-]	47.5% (active)
COc1ccc(C(=O)Oc2ccc(-c3nnco3)cc2)cc1S(=O)(=O)N1CCOCC1	20.2%
CC(C)c1cc(Cn2c3ccccc3c(=O)n2C(C)Cn2cc(C3CC3)nn2)on1 (stereo not drawn)	-395%
COc1ccc(-c2[nH]ncc2CN(C)Cc2cc(C)[nH]n2)c(F)c1	8.6%
COc1ccccc1NC(=O)C1=C(C)Nc2nnnn2C1c1cccc(Br)c1 (stereo not drawn)	6%
CCn1c(O)c(N=NC2=NC(=O)CS2)c2cc(C)ccc21	46.9% (active)
Cc1ccc(N(Cc2ccccc2O)C(=O)c2ccccc2F)cc1	43.7% (active)
Oc1ccc(N=Cc2sc3ccccc3c2Cl)cc1	87.5% (active)
CN(C)c1ccc(S(=O)(=O)NCC(=O)NCC2CCCCC2)cc1[N+](=O)[O-]	11.6%

Structure (SMILES)	inhibition
NC(=O)COC(=O)c1cc(S(=O)(=O)N2CCN(c3ccccc3)CC2)ccc1Cl	14.7%
CCc1ccccc1NC(=O)NCCN1CCCCC1	12.7%
O=C(NC(=S)N1CCCCC1c1cccnc1)c1ccccc1 (stereo not drawn)	46.4% (active)
Cc1cc(NC(=O)COC(=O)COc2ccc(Cl)cc2C)c([N+](=O)[O-])cc1C	7.4%
CC(=O)NNc1cc(=O)c2c(=O)n(C)c(=O)n(C)c2[nH]1	15.9%
COc1ccc(-c2[nH][nH]c(=O)c2NC(=O)c2ccc([N+](=O)[O-])cc2)cc1	60.2% (active)
C=CCn1c(SCC(=O)c2ccc(Br)cc2)nnc1C(C)NC(=O)Cc1ccc(OC)cc1 (stereo not drawn)	1.1%
O=C1OCCN1C(=O)[C@H]1[C@H](c2ccc(Cl)cc2)C(c2cccc(Cl)c2)=NN1c1ccc(Br)cc1	-366%
Cc1ccc(S(=O)(=O)NC(C)C(=O)Nc2ccccc2C(=O)N2CCCC2)cc1 (stereo not drawn)	20.9%
COc1ccc(C(=O)CCc2ccccc2O)c(OC)c1	9.3%
Cc1ccccc1NCC(=O)N/N=C\c1ccc([N+](=O)[O-])s1	45.1% (active)
COc1ccc(CNC(=O)CN(C(=O)c2csnn2)c2cnc3ccccc3c2)cc1	-222%
C/C(N)=C(/C#N)C(=O)COC(=O)c1cc(-c2cccc(Br)c2)nc2ccccc12	-25.4%
CCOC(=O)N1CCC(Nc2c(NCCCN3CCN(c4ccc(OC)cc4)CC3)c(=O)c2=O)CC1	63.9% (active)
Cn1c2ccccc2n2c(=O)c(=O)n(CC(=O)c3ccc(F)cc3)nc12	-7.8%
FC(F)(F)c1cc(C(F)(F)F)c2ccc(N3CCN(c4ccccc4)CC3)nc2n1	-2.9%
COc1cc2[nH]c(=S)n(Cc3ccc(C)o3)c(=O)c2cc1OC	20%
Cc1ccc(S(=O)(=O)N2[C@@H](c3cccc4ccccc34)C(C(=O)O)=C[C@H]2C(C)(C)C)cc1	1.1%
Cc1ccc(Cl)c(OCC(=O)N2CCc3ccccc3C2)c1	20.7%
COc1cccc(CC2(CO)CCCN(Cc3ccc(OC(F)F)cc3)C2)c1 (stereo not drawn)	10.3%
COCCNC(=S)N1CCC(NC(=O)C23CC4CC(CC(C4)C2)C3)CC1	8.9%
